Compound activity as filed in PubChem.
The list is not random: actives were taken first. Their share in the collection is about 2.2%.
Vaccinia mCherry = qHTS for Stage-Specific Inhibitors of Vaccinia Orthopoxvirus: mCherry Reporter Primary qHTS; Vaccinia virus mCherry reporter infection, fluorescence; Potency, µM (doses to about 36.5 µM), inactives show at the highest dose activity change, negative = inhibition, hits mostly inhibitors; AID 720579, 2013; 310,000 tested, 0.63% active; calls by dose curve; tested in A549 cells; also: nearly all actives have a fitted effect of over 35% in size
FMDV antiviral = High Throughput Screening for Foot and Mouth Disease Virus Antivirals | FMDV antiviral cell-based qHTS | Potency, µM (highest dose often 57.9 µM), inactives show at the top dose activity change, negative = inhibition, hits mostly inhibitors | 410,000 tested, 1.2% active; calls by dose curve; tested in HEK293T cells; also: read-out not given here; nearly all actives have a fitted effect of over 45% in size
VACV Venus inh = qHTS for Stage-Specific Inhibitors of Vaccinia Orthopoxvirus: Venus Reporter Primary qHTS; Vaccinia virus Venus reporter expression, fluorescence; Potency, µM (highest dose often 36.5 µM), for the others: top-dose activity change, negative = inhibition, most hits filed as inhibitors; 330,000 tested, 0.46% active; calls by dose curve; tested in A549 cells; also: nearly all actives have a fitted effect of over 30% in size
Giardia FBPA inh = qHTS Assay for Inhibitors of Fructose-1,6-bisphosphate Aldolase from Giardia Lamblia. 290,000 tested, 0.71% active. Potency, µM (top dose mostly 59.6 µM), without a hit: top-dose activity, negative = inhibition, most hits filed as inhibitors. A8B2U2. purified Giardia FBPA; active = well fitted inhibition curve with a large enough effect; inconclusive = small, poorly fitted or top-dose-only effect, or effect the other way; also: nearly all actives have a fitted effect of over 55% in size
Target sequence (A8B2U2 whole entry, looked up): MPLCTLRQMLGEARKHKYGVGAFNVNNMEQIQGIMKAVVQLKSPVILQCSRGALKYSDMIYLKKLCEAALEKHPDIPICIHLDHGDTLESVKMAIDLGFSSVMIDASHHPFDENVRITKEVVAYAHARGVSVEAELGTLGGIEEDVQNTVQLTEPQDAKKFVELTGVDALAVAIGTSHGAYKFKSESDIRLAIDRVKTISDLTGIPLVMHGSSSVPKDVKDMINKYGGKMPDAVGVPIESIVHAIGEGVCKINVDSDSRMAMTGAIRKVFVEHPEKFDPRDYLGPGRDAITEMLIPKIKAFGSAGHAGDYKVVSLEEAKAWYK
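Giardia FBPA (40 nM reagent) was preincubated 10 min at RT with compound (up to 57.5 uM final), then substrate plus GAPDH/TPI/NAD/arsenate coupling system with diaphorase/resazurin was added; resorufin fluorescence (525/598 nm) was read after 20 min.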
* hit, by the source's call; i = inactive; ? = inconclusive; . = not tested or not shown; ! = not active in a repeat; [ ] = dose if it differs, or a comment. % is scaled to controls: 0 for no effect and ±100 for the full control effect; potency is read from the fitted curve at half-maximal effect.

SMILES	Vaccinia mCherry	FMDV antiviral	VACV Venus inh	Giardia FBPA inh
Cc1cc(Nc2cccc(Cl)c2)c2ccccc2n1	.	?	.	2%
CN(C)c1ccc(C=c2c3cc([N+](=O)[O-])ccc3n3c2cc(-c2ccccc2)[n+]3C)cc1	42%	32µM*	8%	.
CCCCCCNC(=O)O[C@H]1Cn2c(=O)ccc(=O)n2[C@@H]2CN(S(=O)(=O)c3ccc(C)cc3)C[C@]12O	?	18µM*	10µM*	.
CC(=O)Nc1ccc(NC(=O)COC(=O)/C(=C/c2ccccc2)n2nnnc2C)cc1	?	20µM*	-28%	.
Cc1[nH]n(-c2ccccc2)c(=O)c1/C=N/N(C)c1ccccc1	-7%	-1%	-17%	-24%
CCCCOc1ccc(C(=O)Nc2ccc3oc(-c4cccnc4)nc3c2)cc1	?	?	-25%	.
Cc1cccc(/C=C/C(=O)c2ccc([N+](=O)[O-])o2)c1	?	25µM*	11µM*	.
N#C/C(=C\c1ccc([N+](=O)[O-])o1)c1nc2ccccc2[nH]1	.	25µM*	.	-4%
COc1ccc2c(c1)C(=O)[C@@H](OC(=O)N[C@H]1CCCc3ccccc31)[C@H](c1ccc(OC)c(Br)c1)O2	.	.	.	0%
O=[N+]([O-])c1ccc2nc(NN=Cc3ccc(O)cc3)sc2c1	3.2µM*	-3%	?	.
CCC(CC)C1C(C#N)=C(N)Oc2n[nH]c(C)c21 (stereo not drawn)	-12%	35µM*	-28%	-29%
Cc1oc2c(O)c(O)ccc2c(=O)c1-c1ccc(Cl)cc1	?	-14%	-28%	?
CCC(C)NC(=O)CSc1c2c(nc3ccccc13)CCCC2 (stereo not drawn)	.	25µM*	.	0%
COC(=O)C1=C(C(=O)OC)[C@@H]2N(C)c3ccccc3[C@@]23C[C@@H](CO)N(C(=O)c2cc(C)oc2C)C3=N1	.	.	.	0%[12.9 µM]
CC(=O)Nc1ccc(SC[C@H](Cc2ccccc2)N2CC[C@@H](N)CCC2=O)cc1	-7%	.	-4%	.
COc1ccc(OC)c(NC(=O)c2cccc(N3C(=O)C4C5CCC(C5)C4C3=O)c2)c1 (stereo not drawn)	-8%	20µM*	-17%	2%
Cc1cccc(NC(=O)CSc2c3c(nc4ccccc24)CCC3)n1	-19%	?	-20%	1%
O=C(COc1ccccc1C(=O)OCC(=O)N1CCOCC1)Nc1ccc(Br)cc1	i	.	-17%	.
COc1cc2nc(Cl)nc(NC3CCN(C)CC3)c2cc1OC	-25%	.	-19%	.
Oc1ccc(NCc2cccc(OCc3ccccc3)c2)cc1	-20%	10%	-18%	16µM*
Cc1ccc(-c2c(C#N)c(N)nc3c2CCCCC3)o1	.	0%	.	-9%
Cc1ccc(S(=O)(=O)c2cnc(-c3ccccc3)[nH]c2=O)cc1	i	.	-11%	.
COC(=O)[C@]12CCCCC=C1N(Cc1ccc(Cl)cc1Cl)C(=O)[C@H](CC(=O)NCc1ccc(OC)c(OC)c1)C2	-11%	32µM*	-24%	.
CCOC(=O)Cc1csc(NC(=O)CSc2ncnc3c2cnn3-c2ccc(OC)cc2)n1	i	22µM*	-26%	1%
COc1cc(SC#N)ccc1N=Cc1c(C)[nH]n(-c2ccc(C)c(C)c2)c1=O	i	13µM*	-14%	2%
SMILES	Vaccinia mCherry	FMDV antiviral	VACV Venus inh	Giardia FBPA inh
Cc1ccc(S(=O)(=O)N2C[C@H]3n4c(=O)ccc(=O)n4C[C@H](OC(=O)NCc4ccccc4F)[C@@]3(O)C2)cc1	?	20µM*	?	.
C[n+]1cc2c3c(ccc2c2ccc4cc5c(cc4c21)OCO5)OCO3	11µM*	25µM*	10µM*	6.3µM*!
CCC(=O)N1CCN(c2ccc(NC(=O)c3ccco3)cc2Cl)CC1	-8%	20%	-2%	-2%
CC(C)(C)NC(=O)C(c1ccc(-c2ccccc2)cc1)N(C[C@H]1CC[C@@H]([C@@H]2CC[C@H](CO)O2)O1)C(=O)c1ccc2ccccc2c1 (stereo partly drawn)	-7%	0%	-10%	.
CC1(C)c2ccccc2C(=O)c2ccccc21	-13%	0%	-14%	.
COc1ccc(Nc2nc(-c3cccc([N+](=O)[O-])c3)nc3ccccc23)cc1	?	40µM*	?	1%
Cc1ccc2nc(C)c3c(c2c1)OC(C(C)(Cl)Br)C3 (stereo not drawn)	17%	?	-4%	-2%
CCCCn1c(=N)n(CCOc2ccc(C)cc2)c2ccccc21	14µM*	?	?	-1%
O=C(Nc1ccc(F)cc1)Nc1ccc(N2CCCC2)c(S(=O)(=O)Nc2ccccc2Cl)c1	11µM*	-22%	11µM*	-1%
CC1=NN(C(N)=S)C(=O)C1N=Nc1ccccc1Cl (stereo not drawn)	.	47%	.	16%
Cc1ccn2c(NC3CCCCC3)c(-c3ccc(C)o3)nc2c1	-11%	.	-14%	.
CC1=CN2C(=N)/C(=C/c3ccco3)C(=O)N=C2S1	-5%	-71%	12%	8%
COc1cc(C(=O)/C=C/c2cccnc2)ccc1O	3.5µM*	?	8.9µM*	.
CCCCc1nc2c(c3c1C[C@H](C)OC3)CN(C(=O)c1cccnc1)CC2	.	.	.	0%[12.9 µM]
O=c1c2ccccc2[nH]c(=S)n1CCN1CCCC1	i	-6%	-8%	-8%
O=C(NCCc1nnc2n1CCN(Cc1ccccn1)CC2)c1ccc(F)cc1	-8%	-1%	-6%	.
Cc1ccc(C)c(N2CCN(C(=O)C3CCCCN3S(=O)(=O)c3ccc(F)cc3)CC2)c1 (stereo not drawn)	-10%	32µM*	-23%	-5%
Clc1ccc(/C=C/c2ccc3ccccc3n2)c(Cl)c1	-21%	.	-16%	.
CCCN1CNc2c(c(=O)[nH]c(=S)n2CCc2ccccn2)C1	-12%	.	-6%	.
CCn1c(C)cc(C(=O)COC(=O)c2ccccc2[N+](=O)[O-])c1C	-29%	5.6µM*	-10%	.
Cc1ccc2[nH]c(O)c(N=NC(N)=S)c2c1	.	-8%	.	2%
CCOc1ccc(CNC(=O)C2CCCN(S(=O)(=O)N(C)c3ccc(F)cc3)C2)cc1OC (stereo not drawn)	-10%	?	-7%	.
COC(=O)C1CC23C=CCN4CCC5(c6ccccc6NC15C2C)C43 (stereo not drawn)	13µM*	-2%	?	-11%
Cc1ccc(-c2cc(NC(=O)CCl)n(-c3ccccc3)n2)cc1	-5%	22µM*	-12%	-25%
O=C(O)COc1cnc2ccccc2n1	-13%	-3%	-7%	0%
SMILES	Vaccinia mCherry	FMDV antiviral	VACV Venus inh	Giardia FBPA inh
O=C(Cc1cccs1)Nc1cccc(-c2nc3cc4ccccc4cc3[nH]2)c1	?	-5%	10µM*	-15%
Oc1ccc(/C=N/Nc2ccnc3cc(Cl)ccc23)cc1O	?	-3%	-11%	-8%
CN1/C(=N\O)c2cccc3cccc1c23	.	-11%	-20%	8.9µM*
Cc1cc(N2CCOCC2)ccc1/C=C\[N+](=O)[O-]	?	?	10µM*	0%
Cc1ncc2c(c1CNS(=O)(=O)N(C)C)CCN(C(=O)/C=C/c1cccc(F)c1)C2	-4%	0%	6%	.
O=C(O)CCNc1cc2ccccc2cc1C(=O)O	-13%	1%	-9%	4.5µM*
